These results are taken from PubChem BioAssay AID488913 (National Center for Advancing Translational Sciences (NCATS), 2010).

Where “and” joins values, the source holds several entries; their conditions need not be identical. Identical values can stand only once. Records with an inconclusive call do not appear. Unmarked numbers belong to inactive results. Calls of active or inactive are those of the source. Calls come from the whole dose curve; as a rule, active = well fitted inhibition curve with a large enough effect; inconclusive = small, poorly fitted or top-dose-only effect, or effect the other way; inactive = no such curve, though single readings can be large or run the other way.

The assay can be described thus: Confirmation Concentration-Response Assay for lipid storage modulators: for probe SAR. To be noted: Drosophila S3 cells, BODIPY lipid droplet fluorescence, 18-24 h; series mostly up to 46.1 µM; activity change, negative = lipid storage inhibition: at the top concentration. The source says:
NIH Molecular Libraries Probe Production Centers Network [MLPCN] NIH Chemical Genomics Center [NCGC] MLPCN Grant: 1 R03 MH085686-01 Assay Submitter (PI): Beller, Mathias; Max-Planck-Institut fur Biophysikalische Chemie NCGC Assay Overview: Storing lipids as a reservoir for energy or the anabolism of elementary metabolites is a common feature of probably all cells and is conserved from bacteria to humans. The universal cellular lipid storage organelle is the so-called lipid storage droplet (LD). Although ubiquitous, LDs share a simple structure composed of a hydrophobic core that harbors the storage lipids, which is shielded by a droplet-specific phospholipid monolayer to which proteins are attached. The current model of LD biogenesis involves an incorporation of the lipid core into the membrane leaflets of the endoplasmic reticulum (ER) followed by a subsequent budding-like maturation of a LD, which ultimately pinches off. Once released, LD volume can increase by localized lipogenesis or fusion of existing droplets. Storage lipids are re-mobilized enzymatically by lipase activity. Lipase regulation in the adipocyte is heavily studied and involves multiple components including catecholamine signaling, the LD-associated proteins Perilipin and comparative gene identification-58 (CGI-58) and at least two lipases named hormone sensitive lipase (HSL) and adipocyte triglyceride lipase (ATGL). LD regulation outside of the adipocyte is poorly understood and only few components are known. However, there is an urgent need to learn more about ectopic fat depots as mislocalized storage of lipids, for example in the liver or muscle, is an eminent health problem associated with insulin resistance or the metabolic syndrome. We developed a laser-scanning cytometer assay to enable 1,536-well screening and combined the results of the small molecules screen with an RNAi database based on lipid storage.
We dispensed 4 uL of cells at 1.25 x 10^6 cells/mL into LoBase Aurora COC 1,536-well plates (black walled, clear bottom) with a bottle-valve solenoid-based dispenser (Aurora) to obtain 5,000 cells/well. Triacsin C (Sigma-Aldrich T-4540), an inhibitor of long-chain fatty acyl CoA synthetase that blocks synthesis of triglycerides, was used as a positive control for lipid under-storage. A total of 23 nL of compound solution of different concentrations were transferred to the assay plates using a Kalypsys pin tool equipped with a 1,536-pin array containing 10-nL slotted pins (FP1S10, 0.457-mm diameter, 50.8 mm long; V&P Scientific). One microliter of oleic acid (400 uM) was added, and the plate was lidded with stainless steel rubber gasket lined lids containing pinholes. After 18-24 h incubation at 24 degree Celsius and 95% humidity, 4 uL of the dyes BODIPY 493/503 (Molecular Probes) and the Cell Tracker Red CMTPX dye (Molecular Probes) were added to the wells to stain lipid droplets and enumerate cell number, respectively. Fluorescence was detected by excitation of the fluorophores with a 488-nm laser on an Acumen Explorer (TTP Lab Tech). The total intensity in channel 1 (500-530 nm) reflected lipid droplet accumulation. Cells were detected using channel 3 (575- 640 nm) with 5-um width and 100-um depth filters. The ratio of the total intensity in PMT channel 1 over total intensity of channel 3 was also calculated. Percent activity was computed relative to an internal control (100% inhibited lipid droplet deposition due to the presence of 20 uM Triacsin C), which was added to 32 wells/plate.
For `Cc1cccc(Nc2nnc(SCC(=O)Nc3nc(-c4ccc(F)cc4)cs3)s2)c1`, the Potency is 0.628 µM (active).

Regarding `COc1ccc(-n2ncc3c2CCCC3NC(=O)c2cnc(C)cn2)cc1` (stereo not given), the Potency is 1.58 µM (active).

As to `O=C(NC1CCCc2c1cnn2-c1ccc(F)cc1F)C1CCCCC1` (stereo not given), the Potency is 4.99 µM (active).

`CCOc1ccc(CCNC(=O)c2cc3sccc3n2Cc2ccccc2)cc1OCC`: the Potency is 0.0353 µM (active).

Consider `CCOc1ccc(CCNC(=O)c2cc3sc(CC)cc3n2C)cc1OCC`, for which the Potency is 1.22 µM (active).

In the case of `O=C(NC1CCCc2c1cnn2-c1ccccc1F)c1cccc2nccnc12` (stereo not given), the Potency is 2.74 µM (active).

With `CN(C)CC(=O)NC1CCCc2c1cnn2-c1ccc(F)cc1F` (stereo not given), the “activity change, negative = lipid storage inhibition” value was -14.5%.

In the case of `CCOc1ccc(CCNC(=O)CN(C)C)cc1OCC`, the “activity change, negative = lipid storage inhibition” value is 29.5%.

In the case of `CCOC(=O)C1CCCN(C(=O)C2(NC(=O)Nc3ccc(F)cc3F)CCCCC2)C1` (stereo not given), the “activity change, negative = lipid storage inhibition” value was -2.41%.

For `O=C(Cc1ccccc1)NC1CCCc2c1cnn2-c1ccc(F)cc1F` (stereo not given), the “activity change, negative = lipid storage inhibition” value was -6.41%.

For `O=C(NC1CCCc2c1cnn2-c1ccc(F)cc1F)c1ccccn1` (stereo not given), the Potency is 8.7 nM (active) and 7.9 nM (active).

With `COc1ccc(CCNC(=O)c2cc3sc(C)cc3n2C)cc1OC`, the Potency was 2.81 µM (active).

As for `O=C(NC1CCCc2c1cnn2-c1ccc(F)cc1F)c1cccs1` (stereo not given), the Potency was 0.0177 µM (active).

`Cc1ccc(-n2ncc3c2CCCC3NC(=O)c2c(F)cccc2F)cc1C` (stereo not given): the Potency was 0.158 µM (active).

Turning to `COc1ccc(-c2csc(NC(=O)Cc3cccs3)n2)cc1`, the Potency is 25 µM (active).

Consider `COc1ccc(-c2csc(NC(=O)CSc3nnc(NC4CC4)s3)n2)cc1OC`, for which the “activity change, negative = lipid storage inhibition” value was -5.24%.

Turning to `CCn1c(C(=O)NCCc2ccc(OC)cc2)cc2sccc21`, the “activity change, negative = lipid storage inhibition” value was 108%.

On to `CCOc1ccc(CCNC(=O)c2cc3sccc3n2Cc2ccc(Cl)c(F)c2)cc1OCC`, for which the Potency was 0.0063 µM (active).

For `CC(C)(C)OC(=O)NC1CCCc2c1cnn2-c1ccc(F)cc1F` (stereo not given), the Potency is 0.888 µM (active).

In the case of `S=C(Nc1cc(Cl)ccc1Oc1ccccc1)N1CCN(c2ncccn2)CC1`, the Potency is 12.5 µM (active).

Regarding `COc1ccc(CCNC(=O)c2cc3sccc3n2Cc2ccccc2)cc1OC`, the Potency is 0.315 µM (active).

On to `O=C(NC1CCCc2c1cnn2-c1ccc(F)cc1F)c1ccc[n+]([O-])c1` (stereo not given), for which the “activity change, negative = lipid storage inhibition” value is -0.966%.

As for `O=C(NCCc1ccc(O)c(O)c1)c1cc2sccc2n1Cc1ccccc1`, the “activity change, negative = lipid storage inhibition” value is -18.1%.

As to `O=C(N[C@H]1CCCc2c1cnn2-c1ccc(F)cc1F)c1ccccn1`, the Potency is 7.91 µM (active).

With `CCOc1ccc(CCNC(=O)c2cc3sccc3n2Cc2cccc(C)c2)cc1OCC`, the Potency was 0.004 µM (active).

On to `CCOc1ccc(CCNC(=O)c2cc3c(s2)CCC3)cc1OCC`, for which the Potency is 0.56 µM (active).

`Cc1ccc(-c2cnc(SCC(=O)Nc3nccs3)n2Cc2ccco2)cc1`: the “activity change, negative = lipid storage inhibition” value was 13.8%.

For `O=C(NC1CCCc2c1cnn2-c1ccc(F)cc1F)c1ccccc1` (stereo not given), the Potency is 0.056 µM (active).

`CCOc1ccc(CCNC(=O)c2cc3sccc3n2C(C)C)cc1OCC`: the Potency is 0.0996 µM (active).

Turning to `CC1=C(C(=O)NC2CCCc3c2cnn3-c2ccc(F)cc2F)OCCO1` (stereo not given), the Potency was 0.0158 µM (active).

With `CCn1c(C(=O)NCCc2ccc(OC)c(OC)c2)cc2sccc21`, the Potency was 3.97 µM (active).

In the case of `CCOC(=O)C1CCN(C(C)C(=O)NC(=O)NC2CCCCC2)CC1` (stereo not given), the “activity change, negative = lipid storage inhibition” value was 25.6%.

With `O=C(NC1CCCc2c1cnn2-c1ccc(F)cc1F)c1ccc2cc[nH]c2c1` (stereo not given), the Potency is 7.71 µM (active).

As to `CCOc1ccc(CCNC(C)=O)cc1OCC`, the “activity change, negative = lipid storage inhibition” value was 41.6%.

For `O=C(NC1CCCc2c1cnn2-c1ccc(F)cc1F)C1CC1` (stereo not given), the Potency is 1.58 µM (active).

For the compound `CC(C)(C)OC(=O)N1CCCCC1C(=O)NC1CCCc2c1cnn2-c1ccc(F)cc1F` (stereo not given), the “activity change, negative = lipid storage inhibition” value was -14.1%.

For `O=C(NC1CCCc2c1cnn2-c1cc(F)cc(F)c1)c1cccc2nccnc12` (stereo not given), the Potency was 3.45 µM (active).

Regarding `O=C(Cc1cccs1)Nc1nc(-c2ccc3c(c2)CCC3)cs1`, the “activity change, negative = lipid storage inhibition” value was -3.86%.

In the case of `O=C(CSc1nnc(NCc2ccccc2)s1)Nc1nc(-c2cccc(Br)c2)cs1`, the Potency was 1.25 µM (active).

For `O=C(NC1CCCc2c1cnn2-c1ccccc1F)c1ccc2ncccc2c1` (stereo not given), the Potency was 2.23 µM (active).
